Where “and” joins values, the source holds several entries; their conditions need not be identical. Equal entries are not always repeated. In all, about 290,000 compounds went through this assay and about 27,000 (9.3%) were called active. Many of the other results were omitted from the sample, so actives are more common in it than they were. A number with no mark means an inactive call. No stated cut-off is given here; in the data, active means inhibition mostly above about 28% (no sharp cut-off); inactive means mostly below about 43%.
experiment: A qHTS for Small Molecule Inhibitors of Shiga Toxin; details: Vero cells, Shiga toxin protein synthesis inhibition reporter; at 38.7 µM, active compounds read high; further: 0% is about no effect

Structure (SMILES) | inhibition
Cc1cc(C)c2nc(-c3ccco3)cc(C(=O)O)c2c1 | -7.1%
COc1ccc(C2C3=C(OC(C)=O)c4ccccc4C3=Nc3c2c(=O)n(C)c(=O)n3C)cc1 (centres undefined) | -4.21% and -6.55%
O=C(Nc1ncc2c(n1)CC(c1ccco1)CC2=O)c1ccc(Cl)cc1 (centres undefined) | 1.6%
C=CCOc1ccc(/C=C/C(=O)OCC(=O)NC2CCCCCC2)cc1 | 1.6%
CCC(C)N1C(=O)S/C(=C/c2ccc(Sc3nc4ccccc4[nH]3)o2)C1=O (centres undefined) | 11.8%
O=C(NCN1CCN(CCO)CC1)c1cnccn1 | 13%
CCOc1c(OC)cccc1C(=O)NCC1(c2ccccc2)CCCC1 | -6.29%
CN(CCc1ccccn1)C(=O)c1ccc(OC2CCN(CCc3ccccc3)CC2)cc1 | 24.5%
COc1cc(/C=N/NC(=O)c2ccoc2C)ccc1OCCN1CCCCC1 | 29.5%
Cc1cc(C)cc(NC(=O)CSc2ccccc2)c1 | 29.4%
O=C(C(=O)N1CCc2ccccc2C1)c1c[nH]c2ccccc12 | 25.1%
CC(Oc1ccccc1)C(=O)Nc1c2c(nn1-c1ccccc1)CS(=O)C2 (centres undefined) | -1.03%
COc1ccc(NC(=O)C/C(C)=N/NC(=O)c2cnccn2)cc1Cl | 45.4% (active)
COc1ccccc1Cc1nc(-c2ccc(C)cc2)no1 | 57.4% (active)
COc1ccc(C2NC(=O)C(=O)/C2=C(\O)c2ccc(Cl)cc2)cc1OC (centres undefined) | -18%
CCCc1nc2ccccc2c(=O)n1/N=C/c1ccc(O)c(O)c1 | -7.79%
C#CCSc1nnc(-c2sc3ccccc3c2Cl)o1 | 89.1% (active)
O=C(NCCCN1CCCC1=O)C(=O)NCC1OCCN1S(=O)(=O)c1ccc(Br)cc1 (centres undefined) | 22.9%
O=C(CCN1C(=O)c2ccccc2C1=O)NCCCn1ccnc1 | -4.06%
COc1ccc(N2C(=O)C(CC(=O)Nc3ccccc3)N(Cc3ccc(OC)c(OC)c3)C2=O)cc1 (centres undefined) | 40.7%

Structure (SMILES) | inhibition
Cc1cccc2sc(N(CCCN(C)C)C(=O)CCS(=O)(=O)c3ccccc3)nc12 | 6.64%
CC(C)c1ccc(OCC(O)CN2CCN(c3ccccn3)CC2)cc1 (centres undefined) | -24.5%
O=C(c1cc2nc(-c3ccccc3)cc(-c3ccccc3)n2n1)N1CCC2(CC1)OCCO2 | 10.6%
CCOc1ccc(NC(=O)c2nc(SCC)ncc2Cl)cc1 | -3.26%
O=C(CCC(=O)Nc1ccccc1)N/N=C/c1ccccc1F | 144% (active)
CCN(CC)CCCNC(=O)c1cn(C)c2ccc(S(=O)(=O)N(C)C3CCCCC3)cc2c1=O | -11.8%
O=C(Nc1ccnc(-c2ccncc2)n1)c1cccs1 | -8.52%
C=CCn1cc(Cl)cc(C(=O)Nc2ccccc2)c1=O | 16.8%
CCOC(=O)N1CCN(Cc2nc3cc(NC(C)=O)ccc3n2C)CC1 | -4.25%
Cc1cc(NC(=O)c2cc(-c3cccs3)on2)nn1Cc1ccc(Cl)cc1 | 9.37%
CC(=O)c1cc2c(cc1NC(=O)Cn1nc(-c3ccc(F)cc3)ccc1=O)OCO2 | 20.6%
O=C(O)c1cc([N+](=O)[O-])c(Nc2cccc3ccccc23)c([N+](=O)[O-])c1 | 1.25%
COc1cccc2c(C)c(C(=O)O)[nH]c12 | -35.1% (active)
CCc1ccc(OCC(=O)OC(C)C(=O)NC2CC2)cc1 (centres undefined) | -3.01%
Cc1ccc(S(=O)(=O)N2CCC(Oc3ccc(-n4cnnn4)cc3)CC2)cc1 | 1.93%
COc1ccc(N(Cc2ccccc2)S(=O)(=O)c2cccc(C(=O)O)c2)cc1 | -12.2%
N#Cc1ccc(CSc2nnc(-c3ccccn3)n2-c2ccc(Cl)cc2)cc1 | 9.81%
COc1cccc(/C=C2\Sc3ccc(C(=O)NCC4CCCO4)cc3N(C)C2=O)c1 (centres undefined) | 11.4%
COc1ccc(-n2nnnc2SCC(=O)Nc2ccccc2)cc1 | -15.5%
CCOc1ccc2[nH]c(=O)c(CN(CCCO)S(=O)(=O)c3ccc(F)cc3)cc2c1 | -6.85%

Structure (SMILES) | inhibition
Nn1c(SCc2ccccc2)nnc1C1CCCCC1 | 101% (active)
O=C(O)c1ccc(/C=N/Nc2nc(N3CCCCC3)nc(N3CCCCC3)n2)cc1 | -6.74%
CSc1ncccc1C(=O)NC1CCCCCC1 | 27.5%
COc1ccc(N(CC(=O)Nc2cc(OC)ccc2OC)S(=O)(=O)c2c(C)noc2C)cc1 | -2.51%
Cc1ccc(S(=O)(=O)N(C)C)cc1NC(=O)C1Cc2ccccc2CN1C(=O)c1ccco1 (centres undefined) | -7.79%
O=C(NCCc1c[nH]c2ccccc12)C(=O)NCC1CCCO1 (centres undefined) | -8.17%
Cc1ccc(NC(=O)c2oc3ccccc3c2C)c([N+](=O)[O-])c1 | 46.2% (active)
Cc1cc(Cl)c2oc(C(=O)NC(C)c3ccncn3)c(C)c2c1 (centres undefined) | 14.6%
Cc1c(S(=O)(=O)NC(C)c2ccccc2)c(=O)n(C)c(=O)n1C (centres undefined) | -36.1%
Brc1ccc(CSc2ccc(-c3ccco3)nn2)cc1 | 99.8% (active)
O=C(CN1CCC(NC(=O)C2CC2)CC1)Nc1ccccc1[N+](=O)[O-] | -3.78%
Cc1ccnc(NC(=O)c2ccc(Cl)c([N+](=O)[O-])c2)c1 | 50.2% (active)
Cc1nc2c(c(=O)n1Cc1ccco1)c1nc3ccccc3nc1n2Cc1ccccc1 | -14%
CC(C)c1nc(-c2ccccn2)no1 | 46.2% (active)
O=C(CSc1nnc(-c2ccc([N+](=O)[O-])cc2)o1)Nc1ccccn1 | 88.1% (active)
O=C(NC(=S)NC1CCCCC1)c1ccc(Cl)cc1 | -12.4%
CSCc1nnc(NC(=O)c2ccc(S(=O)(=O)N3CCCCC3C)cc2)o1 (centres undefined) | -11%
Fc1ccc(-c2csc(-c3ccc(C4SCCS4)cc3)n2)cc1F | -3.43%
C=CCn1c(SCC(=O)NC)nnc1C12CC3CC(CC(C3)C1)C2 | 13.7%
